Assay results published in PubChem BioAssay AID1159580 (chemical genetic matrix, 2015).
Values joined by “and” are separate entries in the source; they are usually repeats but may differ in a detail not shown here. Equal entries are not always repeated. The campaign covered roughly 5,500 compounds. About 2,000 (36%) were called active. Not shown: some 18% with an inconclusive outcome. Cut-off read from the data, not from the text of the source: active = normalized growth mostly below about 0.91 (no sharp cut-off); inconclusive = no clear call, values can overlap the other calls; inactive = mostly above about 0.92. Some of the results follow.

Experiment: chemical genetic growth profiling, strain panel (AID 1159580);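 note: tested at 20 µM; growth read once vehicle control cultures reached saturation at 30 °C; 1 = growth at the plate median or of vehicle wells; lower values mean less growth of the strain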
Conditions: S. cerevisiae deletion strains, growth OD

Measured: normalized growth

N#C/C(=C\c1ccc(O)cc1)C(=O)O
inactive: locus YAL013W, strain DEP1, active compounds read low 0.988 | locus YAL021C, strain ccr4, active compounds read low 0.979 | locus YAL026C, strain drs2, active compounds read low 1 | locus YAL030W, strain snc1, active compounds read low 1.01 | locus YBL061C, strain skt5, active compounds read low 1.01 | locus YBR009C, strain hhf1, active compounds read low 1.02 | locus YBR021W, strain FUR4, active compounds read low 1.02 | locus YBR023C, strain chs3, active compounds read low 1 | locus YBR171W, strain sec66, active compounds read low 0.991 | locus YBR229C, strain ROT2, active compounds read low 0.956 | locus YBR231C, strain swc5, active compounds read low 1.01 | locus YBR279W, strain paf1, active compounds read low 1 | locus YCL011C, strain gbp2, active compounds read low 0.987 | locus YCL016C, strain dcc1, active compounds read low 1.01 | locus YCL029C, strain bik1, active compounds read low 0.997 | locus YCL061C, strain MRC1, active compounds read low 0.993 | locus YCL069W, strain vba3, active compounds read low 0.996 | locus YCR088W, strain abp1, active compounds read low 0.987 | locus YDL005C, strain med2, active compounds read low 0.997 | locus YDL035C, strain GPR1, active compounds read low 0.994 | locus YDL040C, strain nat1, active compounds read low 1 | locus YDL074C, strain BRE1, active compounds read low 0.966 | locus YDL101C, strain DUN1, active compounds read low 0.951 | locus YDL134C, strain PPH21, active compounds read low 0.987 | locus YDL185W, strain tfp1, active compounds read low 0.976 | locus YDL192W, strain arf1, active compounds read low 0.993 | locus YDR001C, strain nth1, active compounds read low 0.996 | locus YDR069C, strain doa4, active compounds read low 1 | locus YDR101C, strain arx1, active compounds read low 1.01 | locus YDR137W, strain rgp1, active compounds read low 0.992 | locus YDR150W, strain NUM1, active compounds read low 0.981 | locus YDR159W, strain sac3, active compounds read low 1.01 | locus YDR162C, strain NBP2, active compounds read low 0.937 | locus YDR195W, strain ref2 0.988 | locus YDR297W, strain sur2, active compounds read low 0.997 | locus YDR318W, strain mcm21, active compounds read low 1.04 | locus YDR334W, strain swr1, active compounds read low 0.961 | locus YDR335W, strain msn5, active compounds read low 1 | locus YDR388W, active compounds read low 1.01 | locus YDR392W, strain spt3, active compounds read low 0.972 | locus YDR502C, strain sam2, active compounds read low 0.987 | locus YEL003W, strain gim4, active compounds read low 0.989 | locus YEL037C, strain rad23, active compounds read low 0.986 | locus YEL061C, strain CIN8 (second series), active compounds read low 0.984 | locus YEL061C, strain CIN8, active compounds read low 0.984 | locus YER015W, strain faa2, active compounds read low 1 | locus YER016W, strain bim1, active compounds read low 1.01 | locus YER110C, active compounds read low 0.999 | locus YER111C, strain swi4, active compounds read low 0.999 | locus YER155C, strain BEM2 (second series), active compounds read low 1.01 | locus YER155C, strain BEM2, active compounds read low 0.987 | locus YER167W, strain BCK2, active compounds read low 1.01 | locus YFR010W, strain ubp6, active compounds read low 0.983 | locus YGL078C, strain dbp3, active compounds read low 0.985 | locus YGL086W, strain mad1, active compounds read low 1.02 | locus YGL167C, strain pmr1, active compounds read low 1.01 | locus YGL173C, strain kem1, active compounds read low 1 | locus YGL227W, strain vid30, active compounds read low 0.998 | locus YGL240W, strain doc1, active compounds read low 1.03 | locus YGL248W, strain PDE1, active compounds read low 0.976 | locus YGL253W, strain hxk2, active compounds read low 0.999 | locus YGR078C, strain PAC10, active compounds read low 0.97 | locus YGR135W, strain pre9, active compounds read low 0.988 | locus YGR229C, strain SMI1, active compounds read low 0.996 | locus YGR252W, strain gcn5, active compounds read low 1.09 | locus YHR013C, strain ard1, active compounds read low 1.02 | locus YHR027C, strain rpn1, active compounds read low 0.99 | locus YHR030C, strain SLT2, active compounds read low 0.997 and 1.06 | locus YHR079C, strain IRE1 (second series), active compounds read low 1 | locus YHR079C, strain IRE1, active compounds read low 1.07 | locus YHR094C, strain hxt1, active compounds read low 0.998 | locus YHR129C, strain ARP1, active compounds read low 0.986 | locus YHR142W, strain chs7, active compounds read low 0.954 | locus YHR200W, strain rpn10, active compounds read low 0.996 | locus YIL066C, strain RNR3, active compounds read low 0.981 | locus YIL073C, strain SPO22, active compounds read low 1.1 | locus YIL125W, strain kgd1, active compounds read low 0.997 | locus YIR030C, strain dcg1, active compounds read low 0.988 | locus YJL092W, strain hpr5, active compounds read low 0.979 | locus YJL095W, strain BCK1 (second series), active compounds read low 1 | locus YJL095W, strain BCK1, active compounds read low 0.979 and 1.08 | locus YJL115W, strain asf1, active compounds read low 0.988 | locus YJL129C, strain trk1, active compounds read low 0.98 | locus YJL134W, strain LCB3, active compounds read low 0.983 | locus YJL154C, strain vps35, active compounds read low 0.975 | locus YJL164C, strain tpk1, active compounds read low 1 | locus YJL166W, strain qcr8, active compounds read low 1.01 | locus YJL168C, strain set2, active compounds read low 0.992 | locus YJL187C, strain SWE1 (second series), active compounds read low 0.96 | locus YJL187C, strain SWE1, active compounds read low 1 | locus YJR043C, strain POL32, active compounds read low 1.04 | locus YJR066W, strain TOR1, active compounds read low 0.992
